Screens (PubChem)
PLK1 PBD inh = blocks phosphopeptide binding to human PLK1 polo-box domain; Plk1 PBD binding of FITC phosphopeptide, fluorescence polarization; Potency, µM, inactives show max response, negative = inhibition, usual class: inhibitors; AID 720504; P53350; 2.8% of 360,000 active; also: series mostly up to about 57 µM; nearly all actives have a fitted effect of over 65% in size
Gal4-VP16 FLuc = inhibits Gal4-VP16 luciferase reporter, ROR gamma counter-screen. Drosophila S2 Gal4-VP16 UAS-luciferase, luminescence, 20 h. Potency, µM (highest dose often 53.6 µM), inactives show at the highest dose activity, negative = inhibition, most hits filed as inhibitors. 3.5% of 310,000 active;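 also: Gal4-VP16 expression switched on by copper sulfate through the metallothionein promoter; nearly all actives have a fitted effect of over 50% in size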
RORg inh = ROR gamma (mouse) transcription inhibition. Drosophila S2 Gal4-RORgamma UAS-luciferase reporter, 20 h. 5.4% of 310,000 active. P51450. Potency, µM (series often up to 53.6 µM), inactives show at the top dose activity change, negative = inhibition, most hits filed as inhibitors; also: nearly all actives have a fitted effect of over 60% in size
Target sequence (P51450 whole entry, looked up, the tested form may be a part): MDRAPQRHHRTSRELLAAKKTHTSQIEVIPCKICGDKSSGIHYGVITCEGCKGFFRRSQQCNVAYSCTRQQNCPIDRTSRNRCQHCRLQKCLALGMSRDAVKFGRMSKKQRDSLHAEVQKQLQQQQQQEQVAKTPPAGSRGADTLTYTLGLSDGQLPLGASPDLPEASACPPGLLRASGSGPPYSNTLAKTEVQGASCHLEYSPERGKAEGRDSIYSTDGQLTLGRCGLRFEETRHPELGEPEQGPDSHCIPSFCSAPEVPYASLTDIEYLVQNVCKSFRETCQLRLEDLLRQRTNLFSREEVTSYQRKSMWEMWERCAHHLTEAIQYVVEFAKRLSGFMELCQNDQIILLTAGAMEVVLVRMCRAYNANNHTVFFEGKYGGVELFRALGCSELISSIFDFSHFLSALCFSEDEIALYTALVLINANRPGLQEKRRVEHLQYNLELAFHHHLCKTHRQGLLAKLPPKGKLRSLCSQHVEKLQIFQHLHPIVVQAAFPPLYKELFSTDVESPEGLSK
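In this cell-based reporter format, copper sulfate (700 uM final) drives Gal4–ROR gamma fusion expression from a metallothionein promoter in Drosophila Schneider cells; compounds preincubated 1 hr, reporter read after 20 hr at ambient temperature.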
Sfp inh = blocks B. subtilis Sfp PPTase activity. AID 1490. Q9F4F7. 3.5% of 310,000 active. Biochemical Sfp PPTase activity, qHTS. Potency, µM, for inactives: largest response in the series, negative = inhibition, usual class: inhibitors;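 also: the enzyme is Sfp with the accession as filed and its product quenches rhodamine fluorescence; 0% = enzyme reaction without inhibitor and -100% = no enzyme wells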
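With Hepes-Na pH 7.6 buffer containing 10 mM MgCl2, Sfp (15 nM) modified BHQ-2-YbbR (12.5 uM) using rhodamine-CoA (5 uM). Two reads 30 minutes apart at 525/598 nm yielded each well's rate.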
ALDH1A1 block = inhibitors of human aldehyde dehydrogenase 1A1 | P00352 | Purified ALDH1A1, NADH fluorescence, propionaldehyde substrate | Potency, µM (top dose mostly 75.3 µM), inactives show at the highest dose activity, negative = inhibition, usual class: inhibitors | 7.3% of 220,000 active; active = well fitted inhibition curve with a large enough effect, not every such curve was filed as active; inconclusive = small, poorly fitted or top-dose-only effect, or another doubt; inactive = no such curve, though single readings can be large or run the other way;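 also: plate controls were no enzyme wells and a reference inhibitor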
* hit, by the source's call; ? = inconclusive; . = no result shown; [ ] = another dose, or the depositor's remark. A selection: hits, their analogues and other compounds. The true share with any hit is near 12%. Unless noted, calls follow the shape of the dose curve; as a rule, active = well fitted curve in the direction sought with a large enough effect; inconclusive = small, poorly fitted or top-dose-only effect, or another doubt; inactive = no such curve, though single readings can be large; an effect the other way counts as inactive or inconclusive. Unless noted, % is scaled to controls: 0 for no effect and ±100 for the full control effect; potency is read from the fitted curve at half-maximal effect.

SMILES | PLK1 PBD inh | Gal4-VP16 FLuc | RORg inh | Sfp inh | ALDH1A1 block
COc1ccc(OC(C)C(=O)Nc2ccccc2F)cc1 (stereo unspecified) | 3% | 6% | -4% | 11% | 3%
CC1=NN(Cc2ccccc2)C(=O)C1C(c1ccncc1)C(C#N)C#N (stereo unspecified) | ? | ? | -44% | ? | .
COc1ccc(NC(=O)c2ccc3ccccc3c2OC)cc1 | 5% | . | . | . | .
CCOC(=O)[C@]12CCCC=C1N(Cc1ccccc1)C(=O)[C@H](CC(=O)NCc1ccc(C)o1)C2 | 0% | . | . | . | .
Cc1nc2ccccn2c1-c1csc(NCc2ccco2)n1 | -17% | ? | 11µM* | ? | 22µM*
CCOC(=O)c1c(N)sc(C(=O)OCCOC)c1C | 9.5µM* | -2% | 30% | 25µM* | 14µM*
O=c1[nH]c(=S)[nH]c2c1C(c1cccc(C(F)(F)F)c1)OC(CCc1ccccc1)C2 (stereo unspecified) | -13% | . | . | . | .
Cc1cc(C)c(C(=O)COC(=O)c2cc([N+](=O)[O-])ccc2N2CCOCC2)cc1C | 2% | . | . | . | .
CCSc1cc(C2C(C#N)=C(N)OC(C)=C2C(=O)OC)c(C)o1 (stereo unspecified) | -24% | -2% | 13µM* | -22% | 20µM*
Cc1ccc(N=C/C(C(=O)C(F)(F)F)=C(\O)c2ccco2)cc1Cl | -8% | ? | ? | -12% | 2.2µM*
O=C(CNC(=O)c1ccc(Cl)cc1Cl)NCC1CCCO1 (stereo unspecified) | -6% | -1% | -3% | 17% | .
O=C(CCc1nc2ccccc2c(=O)[nH]1)OCC(=O)N1CCc2ccccc21 | -1% | -5% | -3% | 4% | -4%
C[C@H](O)[C@@H]1C(=O)N2CCc3c([nH]c4ccccc34)[C@@H]2C[C@@H]1N(C)C(=O)c1cc(Cl)cc(Cl)c1 | 2% | . | . | . | .
C=CCOC(=O)C1=C(C)NC(SCC(=O)OCC)=C(C#N)C1c1ccc(O)c(OC)c1 (stereo unspecified) | -20% | -5% | 7% | -16% | ?
CC(=O)Nc1ccc(NC(=O)c2ccc(-c3ccc([N+](=O)[O-])cc3)o2)cc1 | -12% | -12% | 12% | -13% | .
CCNC(=O)C1CCCN(C(=O)c2ccc3c(c2)CCO3)CC1 (stereo unspecified) | 8% | . | . | . | .
COc1ccc(NC(=O)CC(=O)Nc2ccc(OC)cc2OC)c(OC)c1 | 3% | 2% | -11% | 8% | 27%
COc1ccc(C2=CCCCCC2)cc1OC | -4% | . | . | . | .
O=C(NCC1CCCCC1)c1cc2ccccc2cc1O | -14% | ? | 38% | -16% | .
COc1ccc(C(=O)Nc2nnc(-c3ccco3)s2)cc1 | 0% | ? | -43% | -4% | -17%
CCOC(=O)NC(=O)/C(C#N)=C/c1ccc(N(C)C)cc1 | 28% | -13% | ? | 2% | 13µM*
CC(=O)Oc1ccc2c(c1)OC(c1ccccc1)CC21CC(C)(C)NC(=S)N1 (stereo unspecified) | -2% | ? | 10µM* | 10% | 13%
CC(C)C[C@@H]1Cc2[nH]c(=S)[nH]c(=O)c2[C@H](CCc2ccccc2)O1 | -13% | . | . | . | .
C=CCN1C(=O)N/C(=C/c2ccc(N3CCOCC3)o2)C1=O | . | 5µM* | 7.1µM* | ? | ?
CCCc1nc2sc3c(c2c(=O)[nH]1)CCCC3 | 27µM* | 21% | 7% | -3% | 1%
SMILES | PLK1 PBD inh | Gal4-VP16 FLuc | RORg inh | Sfp inh | ALDH1A1 block
O=C1NC2c3c(Cl)sc(Cl)c3C(=O)C2O1 (stereo unspecified) | 15µM* | . | . | . | .
Cn1c(=O)[nH]c(=O)c2c1[nH]c(=S)n2Cc1ccc(Cl)cc1 | 12µM* | 5% | -1% | 8.9µM* | .
CC1(C)CC2(CC(c3ccccc3)Oc3cc(O)ccc32)NC(=S)N1 (stereo unspecified) | 1% | 8.9µM* | 8.9µM* | 3% | 10%
S=C(NCc1ccco1)Nc1ccc(Oc2ccc(Cl)cc2)cc1 | 4% | 11µM* | 2.8µM* | -10% | ?
O=C(NCCN1CCOCC1)C1(C(F)(F)F)CC(CCCO)CCCO1 (stereo unspecified) | . | -5% | 17% | 16% | .
CC(=O)C(/C=N/c1cc(-c2ccc(C)cc2)nn1-c1ccccc1)=C(\C)O | -8% | 22µM* | ? | -26% | -9%
CCCCc1nc(NCCN2CCOCC2)c(C#N)c2c1COC(C)(C)C2 | -5% | 4% | 12% | -8% | 11µM*
O=C(c1[nH]c(C(F)(F)F)nc1-c1ccccc1)N1CCC(Cc2ccccc2)CC1 | -5% | . | . | . | .
CCc1ccc(/C=N/NC(=O)c2cc(C)on2)s1 | -5% | 5.6µM* | 5.6µM* | 12% | -3%
OCCN(Cc1ccccc1)Cc1ccccc1Cl | -1% | ? | ? | 28µM* | ?
COc1cccc(C2(C)NC(=O)N(CC(=O)c3cc(C)n(C4CC4)c3C)C2=O)c1 (stereo unspecified) | -1% | . | . | . | .
CCN(CC)CCOC(=O)C12CC3CC(CC(C3)C1)C2 | -8% | 9% | 5µM* | 18% | 1%
COCCCNC(=S)Nc1ccc(OC(F)F)cc1C | 4% | -10% | 11µM* | 1% | 2%
CCCC(=O)N1CCC1(C)C(=O)NS(=O)(=O)c1cccc(Cl)c1 (stereo unspecified) | 1% | . | . | . | .
COc1cc(C2CC(=O)Oc3cc(C)c(Cl)cc32)cc(OC)c1OC (stereo unspecified) | . | 3% | ? | -12% | 4%
O=S(=O)(Nc1ccc(O)c(Sc2nc3ccccc3s2)c1)c1cccc2ccccc12 | 0% | 7.9µM* | ? | 10% | -1%
CCCCCCCCCCCCCC(=O)OCC(COP(=O)([O-])OCC[N+](C)(C)C)OC(=O)CCCCCCCCCCCCC (stereo unspecified) | . | -12% | 10% | 10% | .
O=C(Nc1nc(-c2ccccc2)cs1)c1ccc2c(=O)n3c(nc2c1)CCCCC3 | -1% | ? | ? | 15% | 28µM*
Cc1cc(N2CCCC2=O)cc(C)c1S(=O)(=O)NCCOc1ccc(C(C)(C)C)cc1 | -3% | 3.2µM* | ? | 6% | -1%
CCOc1cc(/C=N/NC(=O)COc2ccc(C)cc2)ccc1OC(=O)c1cccs1 | -3% | -1% | 13% | 12% | -6%
COc1ccc(C2/C=C\CN(Cc3ccccc3)C(C)C(=O)N2Cc2ccc(F)cc2)cc1 (stereo unspecified) | . | -3% | ? | -3% | .
